The list is not random: actives were taken first. Their share in the collection is about 8.9%.
D3 ag – qHTS of D3 Dopamine Receptor Agonist: qHTS; D3R DiscoveRx beta-arrestin cells, luminescence, 90 min; max activation, %; hit rate 0.58% among 410,000; in the data active means max activation above about 30%; further: 0% is about no effect
Target sequence (P35462 whole entry, looked up): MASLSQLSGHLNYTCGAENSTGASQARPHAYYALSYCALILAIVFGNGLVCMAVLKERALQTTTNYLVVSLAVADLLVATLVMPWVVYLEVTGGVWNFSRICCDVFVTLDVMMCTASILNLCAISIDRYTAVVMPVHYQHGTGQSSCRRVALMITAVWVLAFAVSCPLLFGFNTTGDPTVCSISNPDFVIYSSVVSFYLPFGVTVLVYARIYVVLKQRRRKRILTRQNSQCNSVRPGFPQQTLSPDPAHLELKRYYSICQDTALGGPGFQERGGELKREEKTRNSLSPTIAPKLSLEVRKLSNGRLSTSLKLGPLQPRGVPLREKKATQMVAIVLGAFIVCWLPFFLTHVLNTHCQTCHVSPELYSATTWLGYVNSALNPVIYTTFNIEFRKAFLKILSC
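Cells at 1500/well, incubated overnight, then treated with pinned compounds (dopamine as control) for 90 min at 37 degrees C. DiscoveRx reagent added for 30 - 60 minutes at room temperature; luminescence read.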
MCF10A rereplic – A quantitative high throughput screen for small molecules that induce DNA re-replication in MCF 10a normal breast cells; Potency, µM (series often up to 46.1 µM), without a hit: at the highest dose activity, positive = re-replication, usual class: activators; hit rate 2.9% among 350,000; MCF 10A DNA re-replication, Hoechst nuclear intensity, 48 h; further: potency means the concentration at half of the fitted maximal effect; % of control where 0% means no effect; nearly all actives have a fitted effect of over 50% in size
DRD3 antagonist – qHTS of D3 Dopamine Receptor Antagonist: qHTS; D(3) dopamine receptor (Homo sapiens), P35462; D3R cells, DiscoveRx beta-arrestin luminescence, antagonist mode; hits give low values; max response, negative = inhibition, %; hit rate 2.5% among 360,000; AID 652054, 2013; in the data active means max response below about -50%; inconclusive means no clear call, values can overlap the other calls; further: on the % scale 0 is the no-effect control and ±100 the full control effect
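Cells plated overnight at 1500 cells/well, then exposed to library compounds with dopamine controls for 90 minutes at 37 degrees C. DiscoveRx reagent added for 30–60 minutes at room temperature; luminescence read, quantitative HTS format.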
KB-3-1 cytotox – qHTS assay for MDR1-selective chemotherapeutics: Primary screen using the parental adenocarcinoma cell KB-3-1; KB-3-1 viability, CellTiter-Glo ATP luminescence, 72 h; Potency, µM (top dose mostly 46.1 µM), actives largely listed as cytotoxic; hit rate 1.4% among 400,000; AID 1347075, 2019; further: potency means the concentration at half of the fitted maximal effect; on the % scale 0 is the no-effect control and ±100 the full control effect; nearly all actives have a fitted effect of over 60% in size
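Screening of KB-3-1 cells (DMEM, 10% FBS, phenol-red free) ran from lowest to highest compound concentration; after 72 h at 37 °C viability was read luminescently and curves fitted.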
KB-V1 MDR tox – qHTS assay for MDR1-selective chemotherapeutics: Primary screen using the drug-selected MDR subline cells KB-V1; KB-V1 MDR cells viability, CellTiter-Glo, 72 h; Potency, µM (titrated, usually from 46.1 µM), most hits filed as cytotoxic; hit rate 3.4% among 400,000; AID 1347076, 2019; further: potency means the concentration at half of the fitted maximal effect; on the % scale 0 is the no-effect control and ±100 the full control effect; nearly all actives have a fitted effect of over 60% in size
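Cytotoxicity via CellTiter-Glo luminescence after 72 h compound exposure at 37 degrees C. Cells: drug-selected KB-V1 line, DMEM phenol-red free plus 10% FBS. Compounds tested at multiple concentrations; normalized data fitted to concentration-effect curves.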
SW480 rereplic – A quantitative high throughput screen for small molecules that induce DNA re-replication in SW480 colon adenocarcinoma cells. SW480 DNA re-replication, Hoechst DNA content imaging, 48 h. Potency, µM (doses to about 46.1 µM), for inactives: at the highest dose re-replication activation, usual class: activators. hit rate 1.8% among 340,000. AID 624297, 2012; further: potency means the concentration at half of the fitted maximal effect; % of control where 0% means no effect; nearly all actives have a fitted effect of over 55% in size
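Compounds, transferred as 23 nL by pin tool, were incubated with cells for 48 hr; DNA content per nucleus was then quantified by Hoechst staining and fluorescence plate imaging.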
* hit, by the source's call; i = inactive; ? = inconclusive; . = no result given; [ ] = remark or other dose. Unless noted, the call rests on the fitted dose curve; in most records, active means well fitted curve in the direction sought with a large enough effect; inconclusive means small, poorly fitted or top-dose-only effect, or another doubt; inactive means no such curve, though single readings can be large; an effect the other way counts as inactive or inconclusive.

SMILES | D3 ag | MCF10A rereplic | DRD3 antagonist | KB-3-1 cytotox | KB-V1 MDR tox | SW480 rereplic
CCn1c(-c2ccc(N(C)C)cc2)nc2ccccc21 | 16.5 | 14.5% | -14.5 | 13µM* | 16.4µM* | 8.4%
CCN(CC)S(=O)(=O)c1ccc2c(c1)c(=O)c(C(=O)N1CCN(c3cccc(C)c3)C(C)C1)cn2C (centres undefined) | -10.2 | . | . | i | i | .
CCOCCCNC(=O)C1CCN(c2nc3ccc(C)cc3[nH]2)CC1 | 1.3 | . | . | i | i | .
O=C(Nc1ccc(N2CCN(Cc3ccccc3F)CC2)cc1)c1ccccc1[N+](=O)[O-] | -15.0 | ? | ? | i | ? | 2.7%
O=C(c1ccc(Cl)c(S(=O)(=O)N2CCOCC2)c1)N1CCc2ccccc2C1 | -11.1 | 9.8% | -7.9 | 20.6µM* | 3.66µM* | 0.9%
O=C(NC1CCCCC1)C(c1cccs1)N(C(=O)C(F)(F)F)c1ccccc1 (centres undefined) | 5.9 | 14.6µM* | 9.6 | i | i | ?
CCCCN(C)c1c(C)nc2ccc(C(=O)N(C)CCN(C)C)cn12 | -12.8 | . | -71.4* | i | i | .
Cc1cc(Br)ccc1NCc1ccccn1 | -18.9 | 18.4µM* | -24.7 | i | ? | 18.4µM*
COc1cc(NC(=O)CC2C(=O)N(c3cccc(C)c3)C(=O)N2Cc2ccco2)cc(OC)c1 (centres undefined) | 61.9* | . | . | . | . | .
Clc1cccc(OCCn2cncn2)c1Cl | 15.6 | -0.2% | ? | i | i | -0.3%
COc1cc(OC)cc(C(=O)N[C@H](C(=O)NC2=NCCS2)C(C)C)c1 | 3.9 | -1.0% | 14.1 | i | 11.6µM* | -1.4%
CCN(CCCNC(=O)c1nn(-c2ccc(OC)c(Cl)c2)c(=O)c2c1c1ccccc1n2C)c1cccc(C)c1 | -6.3 | . | . | i | i | .
CN(C)c1ccc(/C=N/NC(=O)c2nnn(-c3nonc3N)c2CN(C)c2ccccc2)cc1 | -4.9 | 11.6µM* | -21.5 | i | i | 9.2µM*
C(=C\c1nccc2ccccc12)/c1ccc(N2CCOCC2)cc1 | . | . | . | i | ? | .
CN(CCOc1ccc(Br)cc1)CC(O)c1ccccc1 (centres undefined) | -13.4 | -4.6% | -18.4 | ? | i | 9.9%
Cc1cccc(NC(=O)CSc2nc3ccc(N4C(=O)c5ccccc5C4=O)cc3s2)c1C | 18.5 | 9.2µM* | 46.0 | i | i | ?
CN(C)C=Nc1ncc2c([nH]c3ccccc32)c1C#N | -0.6 | 28.8% | 99.1 | ? | 7.31µM* | 15.3%
COc1ccc(C2C(C(C)=O)=C(O)C(=O)N2c2nccs2)cc1OC (centres undefined) | 2.0 | 6.2% | -2.4 | i | i | -0.3%
CC(C)(C)c1ccc(C(=O)NC2(C(F)(F)F)C(=O)Nc3c2c(=O)[nH]c(=O)n3-c2ccccc2)cc1 (centres undefined) | -0.2 | . | . | i | i | .
Cc1ccc(NC(=S)NC(=O)c2ccc(F)cc2)cc1S(=O)(=O)Nc1ccccc1Cl | -17.7 | ? | ? | 23.1µM* | ? | -1.9%
O=C(/C=C/c1ccnc2ccccc12)c1cccs1 | -1.3 | 9.2µM* | -26.7 | i | ? | ?
COc1ccc(OC)c2sc(N(CCCN(C)C)C(=O)CCS(=O)(=O)c3ccccc3)nc12 | -19.3 | 5.8µM* | -15.6 | 16.4µM* | ? | ?
CC(C)C(=O)Nc1cccc(C(=O)Nc2nnc(CC(C)(C)C)s2)c1 | -13.6 | . | . | i | i | .
COc1ccc2ccc(OCC(=O)NCC3CCCO3)cc2c1 (centres undefined) | 5.1 | 11.7% | 7.6 | i | i | -49.2%
COc1ccc(C(=O)NCc2nnnn2-c2ccc(C)c(C)c2)cc1 | -11.7 | . | . | . | . | .
SMILES | D3 ag | MCF10A rereplic | DRD3 antagonist | KB-3-1 cytotox | KB-V1 MDR tox | SW480 rereplic
C=CCN1C(=O)C(Cc2cccc(C)c2)SC1=Nc1ccc(C(=O)O)cc1 (centres undefined) | 10.2 | -1.0% | -11.5 | i | i | 0.1%
Cn1c(=O)c2sccc2n2c(CCCC(=O)NCc3ccccc3)nnc12 | 1.2 | . | . | i | i | .
COc1ccc(C(=O)Nc2nc3ccccc3s2)c(OC)c1 | 5.7 | ? | 5.7 | 7.31µM* | 6.51µM* | ?
O=C(Cn1ncc2c3ccccc3n(Cc3ccccc3)c2c1=O)NCCCN1CCCCC1 | -9.7 | . | . | i | i | .
CN1CCC(Oc2ccccc2Sc2ccccc2)CC1 | -6.6 | ? | -63.4* | ? | ? | ?
CCOC(=O)C1CCCN(Cc2ccccc2C)C1 (centres undefined) | -29.9 | -4.0% | -63.6* | i | i | -0.7%
COc1ccc(NC(=O)c2cccc(N3CCCS3(=O)=O)c2)c(OC)c1 | 6.1 | . | . | i | i | .
CC(O)(c1ccc(F)c(F)c1)c1nc(-c2ccncc2)cs1 (centres undefined) | -7.6 | . | 0.0 | i | i | .
CC(C)CSc1nc2ccccc2[nH]1 | 2.0 | 0.581µM* | 15.9 | i | ? | ?
COc1cccc(-c2oc3ccc(C)cc3c(=O)c2O)c1 | 24.2 | . | . | i | i | .
COC(=O)Cn1nc(C)c2c(C)n(-c3ccccc3)nc2c1=O | 0.6 | . | . | . | . | .
COc1cc(NC(=O)c2cccc3c2C(=O)N(C2CCCCC2)C3)cc(OC)c1 | 9.7 | . | . | i | i | .
Cc1csc2nc(O)c(C(=O)NCCC3=CCCCC3)c(=O)n12 | 6.6 | ? | 22.1 | i | 9.2µM* | -0.5%
COc1ccc(S(=O)(=O)NCc2ccccn2)cc1Br | -12.5 | -11.4% | -15.0 | i | i | -0.7%
O=C1c2ccccc2C(=O)C12OC2c1ccc(Cl)cc1Cl (centres undefined) | -14.2 | 11.6µM* | ? | ? | ? | ?
Cc1ccsc1C1C(C#N)=C(N)Oc2n[nH]c(C)c21 (centres undefined) | -2.9 | 6.8% | 0.0 | i | i | 2.3%
COc1ccccc1-c1cn[nH]c1-c1ccc(OCc2ccc(F)cc2)cc1O | 5.1 | ? | 13.6 | i | i | 13.1%
